Out of some 190,000 compounds screened, about 45 (0.02%) were called active. Rule as the data show it: active = inhibition above about 40%. Not all results are given here.
biological target: Bcl-2-like protein 2 (Homo sapiens) (UniProt Q92843); assay: Bcl-W/Bim complex disruptors – biochemical, multiplexed, bead-based flow cytometry, primary screen (AID 952); details: Bim peptide-Bcl-W binding, at 10 µM, stronger effect = higher value;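 also: 0% = bound tracer without compound and 100% = peptide blocker; higher means less fluorescent Bim peptide bound to Bcl-W beads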
Sequence (Q92843 whole entry, looked up): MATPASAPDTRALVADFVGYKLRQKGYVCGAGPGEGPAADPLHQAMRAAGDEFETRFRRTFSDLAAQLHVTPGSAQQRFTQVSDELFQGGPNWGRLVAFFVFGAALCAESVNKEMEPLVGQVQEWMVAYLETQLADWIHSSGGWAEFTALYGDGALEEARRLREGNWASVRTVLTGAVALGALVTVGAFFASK

inhibition, inactive:
Cc1cccc(C(=O)N2CCc3c([nH]c4ccccc34)C2CC(C)C)n1 (configuration not stated) 3%, CN(C)S(=O)(=O)c1ccc2oc(SCC(=O)Nc3ccccc3F)nc2c1 0%, O=C(NNC(=O)c1ccccc1[N+](=O)[O-])Nc1ccccc1C(F)(F)F 0%, Cc1cc(C(=O)NNC(=S)Nc2ccccc2C)cs1 0%, COC(=O)c1ccccc1NC(=O)C1CC(=O)N(c2ccc(OC)cc2)C1 (configuration not stated) 0%, Cc1noc(C)c1S(=O)(=O)N(C)Cc1ccccc1 -1%, CNCC(O)CN1CCN(c2ccccc2OC)CC1 (configuration not stated) -1%, Cc1ccc(CCCOC(=O)C[N+]2(C)CCCCC2)cc1 0%, CCOC(=O)NN1C(=O)c2ccccc2NC1c1cccc(O)c1 (configuration not stated) 0%, CCOC(=O)c1c(/N=C/C2C(=O)CC(C)(C)CC2=O)sc(C)c1C 2%, COc1ccc(Cl)cc1C(=O)NNC(=S)NC1CCCC1 1%, Cc1cc(N2CCOCC2)nc(-c2ccc(Br)cc2)n1 -3%, OCC(O)CN(c1ccccc1)c1ccccc1 (configuration not stated) -1%, O=C(CNC1CCCCC1)NCC1(c2ccccc2)CCCC1 0%, COCCn1c(Cc2cccn2C)nnc1SCC(=O)Nc1nccs1 2%, COc1cc(CNC2CCCC2)c(Br)cc1OCc1ccccc1 -3%, O=C(NCCN1CCOCC1)c1cc(Sc2cccc(Cl)c2)nc2ccccc12 -3%, CCN1CCN(CC(=O)c2cc(OC)c(OC)c(OC)c2)CC1 -1%, O=C(Cc1ccc(F)cc1)N1CCN=C1SCc1cccc([N+](=O)[O-])c1 -1%, CCN(CC)CCNS(=O)(=O)c1ccc(/C=C/C(=O)O)cc1 -2%, C=CCc1ccc(OCC(O)CN2CCN(Cc3ccccc3)CC2)c(OC)c1 (configuration not stated) -2%, Cn1c(N)c(C(=O)COC(=O)c2cnc(Cl)c(Cl)c2)c(=O)n(C)c1=O 0%, Cc1ccc(NC(=O)CSc2nnc(CNC(=O)c3ccccc3F)o2)cc1 2%, O=[N+]([O-])c1ccc(N2CCNCC2)cc1NCc1cccnc1 0%, CCOC(=O)c1cc(-c2ccc(F)cc2)n(CC(=O)NCc2ccccn2)c1C 0%, CCOC(=O)N1CCN(CCC(=O)Nc2cc(OC)ccc2OC)CC1 1%, C=CCNC(=O)COC(=O)c1ccccc1C(=O)N(C)C1CCCCC1 0%, COc1ccccc1N1CCN(C(=O)C(=O)N/N=C/c2ccccc2F)CC1 -3%, COc1ccc(C(=O)CSc2nc(C)cc(C)n2)cc1[N+](=O)[O-] -1%, CC(C)Oc1ccc(Cc2n[nH]c(=S)n2Cc2ccccc2)cc1Cl -7%, CC1CCCN(CC(O)COCc2ccccc2)C1 (configuration not stated) 1%, CCCC(NC(=O)c1ccco1)c1nc2ccccc2[nH]1 (configuration not stated) -5%, C=CCn1c(SCc2cccc(F)c2)nc2cc(C(=O)N3CCC(C(N)=O)CC3)ccc2c1=O -2%, CN(CCOc1ccccc1)Cc1nc2cc(Cl)ccc2c(=O)[nH]1 0%, CC1CC(C)CN(S(=O)(=O)c2ccc(C(=O)NN3CCOCC3)cc2)C1 (configuration not stated) 1%, COc1ccc2c(c1)C(SCC(=O)NCc1ccccc1)CC(C)(C)O2 (configuration not stated) -4%, COC(=O)CCNC(=O)c1ccc2[nH]c(C)c(C)c2c1 1%, Cc1ccc(NC(=O)CSc2nnc(COc3ccccc3C)o2)cc1 -1%, COC(=O)CC(=O)N1CCN(c2ccc(Cl)c(Cl)c2)CC1 4%, CSCc1ccc(C(=O)Nc2cc(C)cc(C)c2)cc1 -5%, CCN1CCN(CC(=O)Nc2sc3c(c2C#N)CCC3)CC1 3%, CCOc1cnc(C(=O)NNC(=O)c2ccccc2Br)o1 0%, COc1ccc(-c2csc(NC(=O)COC(=O)c3ccc(Br)o3)n2)cc1 -1%, O=C(CCSc1ccccc1)N1CCN(c2ccccc2F)CC1 -2%, O=C(CCCc1ccccc1)NCc1ccccc1 -1%, COc1cc(/C=C/C2=CC(C)(C)NC(=S)N2)cc(OC)c1OC 0%, CCCCN(CC)C(=O)c1ccccc1Oc1ccccc1 -2%
